Data taken from PubChem BioAssay (NCI).
About 83,000 compounds went through this panel and 20% of them were active in at least one assay; those are over-represented in the sample as a whole.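 Growth was measured after 48 h exposure to one concentration of compound in 96-well plates. Values under 10 count as active.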 The source made the active and inactive calls.

Columns and labels:
Assay in all cases: NCI-60 one-dose screen, 48 h (100 = growth as untreated, 0 = no growth, -100 = all killed)
Conditions in all cases: 10 µM
[1] = system: NCI-H23 lung
[2] = system: NCI-H226 lung
[3] = system: NCI-H322M lung
[4] = system: HOP-62 NSCLC
[5] = system: NCI-H460 lung
[6] = system: HOP-92 NSCLC
[7] = system: NCI-H522 lung
[8] = system: A549/ATCC NSCLC
[9] = system: 786-0 renal
[10] = system: COLO 205 colon
[11] = system: DU-145 prostate
[12] = system: K-562 leukemia
[13] = system: MALME-3M melanoma
[14] = system: MDA-MB-231 breast
[15] = system: SF-268 CNS
[16] = system: SF-295 CNS
[17] = system: SF-539 CNS
[18] = system: UACC-257 melanoma
[19] = system: M14 melanoma

Measured: growth

O=C(/C=C/Nc1ccc(F)cc1F)c1ccc2c(c1)Nc1ccccc1S2
inactive: [1] 70.3% | [2] 53.2% | [3] 89.3% | [4] 78.5% | [5] 55.4% | [6] 85.5% | [7] 75% | [8] 81% | [9] 88.1% | [10] 80.6% | [11] 89.4% | [12] 28.6% | [13] 66.1% | [14] 77.5% | [15] 82.2% | [16] 65.3% | [17] 62.4% | [18] 88.2% | [19] 66.4%

CC1(c2ccccc2)NC(=O)N(CC(=O)Nc2ccc(C(=O)/C=C/C=C/c3ccccc3)cc2)C1=O (centres undefined)
inactive: [1] 73.4% | [2] 57.2% | [3] 73.9% | [4] 77.2% | [5] 73.2% | [6] 57.3% | [7] 75.8% | [8] 58.7% | [10] 98% | [11] 61.3% | [12] 14.8% | [13] 81.3% | [14] 63.1% | [15] 57.1% | [17] 20.5% | [18] 63.6% | [19] 59.3%
active: [9] 7.33% | [16] 5.15%

COc1cc2c3c(n(CCCn4ccnc4)c(=O)c2cc1OC)-c1nc2c(cc1C3=O)OCO2
inactive: [1] 20% | [2] 30.3% | [3] 71.6% | [4] 22.7% | [6] 117% | [7] 40.4% | [8] 47.7% | [9] 12.1% | [10] 34.2% | [11] 13.4% | [12] 28.4% | [13] 59.9% | [14] 84.1% | [15] 42.4% | [18] 66% | [19] 19.9%
active: [5] 8.7% | [16] -7.74% | [17] -10.1%

CN1C/C(=C\c2ccc(O)cc2O)c2[o+]c3cc(O)ccc3cc2C1
inactive: [1] 56.6% | [2] 56.3% | [3] 88% | [4] 77.8% | [5] 35.8% | [6] 58.8% | [8] 99.5% | [9] 41.7% | [10] 58.3% | [11] 78.7% | [12] 34.9% | [13] 26.5% | [14] 14.2% | [15] 70% | [16] 92.5% | [18] 58.5% | [19] 55.2%
active: [7] -0.58% | [17] -8.51%

CC(=O)Nc1ccc(-c2cn(-c3cccc(C(=O)Nc4cccc(OC(F)(F)F)c4)c3)nn2)cn1
inactive: [1] 87% | [2] 106% | [3] 114% | [4] 97.7% | [5] 47.4% | [6] 122% | [7] 88.5% | [8] 86.3% | [9] 115% | [10] 111% | [11] 84.4% | [12] 61.8% | [13] 26.4% | [14] 97.4% | [15] 86.3% | [16] 87.4% | [17] 84.3% | [18] 89.8% | [19] 80.4%

Cc1ccc(C(=O)CSc2nnc(-c3c[nH]c4ccccc34)n2-c2ccccc2)cc1
active: [2] -41.3% | [4] 7.8% | [6] -7.56% | [7] 1.43% | [9] -35.4% | [14] -2.39%
inactive: [1] 17.3% | [3] 74.9% | [5] 29.3% | [8] 53.3% | [10] 75% | [11] 78.9% | [12] 27.2% | [13] 35.1% | [15] 29.7% | [16] 11.1% | [17] 22.1% | [18] 77.3% | [19] 51.2%

CN(CCO)c1oc(-c2ccccc2)nc1[P+](c1ccccc1)(c1ccccc1)c1ccccc1
active: [1] -5.17% | [2] -11.8% | [5] 6.61% | [6] -24.2% | [7] -9.01% | [10] -59.6% | [11] 4.07% | [12] 9.88% | [13] -12% | [14] -6.83% | [16] -13.8% | [17] 8.12% | [18] -3.98%
inactive: [3] 19.8% | [4] 13.2% | [8] 22.3% | [9] 14.2% | [15] 11.4% | [19] 12.2%

CN1CCc2c(sc3ncnc(N/N=C/c4cn(-c5ccccc5)nc4-c4ccc(Cl)cc4)c23)C1
inactive: [2] 33.1% | [3] 28.7% | [4] 29.8% | [6] 45.7% | [8] 26.3% | [9] 25.3% | [11] 31.4% | [13] 17.8% | [15] 30.7% | [16] 21.6% | [19] 16.6%
active: [1] -20.6% | [5] 1.06% | [7] 3.5% | [10] -30.1% | [12] 9.51% | [14] 4.63% | [17] 7.13% | [18] 8.67%

O=C(CSc1nnc(-c2c[nH]c3ccccc23)n1-c1ccccc1)Nc1ccc(C(=O)/C=C/c2cccc([N+](=O)[O-])c2)cc1
inactive: [1] 86.2% | [2] 72.7% | [3] 100% | [4] 98.2% | [5] 99.2% | [6] 104% | [7] 82.1% | [8] 97.2% | [9] 101% | [10] 119% | [11] 95.9% | [12] 86.1% | [13] 90.9% | [14] 91.7% | [15] 78.8% | [16] 88.4% | [17] 89.6% | [18] 102% | [19] 94.1%

Cn1c(O)c(N=Nc2nc(-c3cc4ccccc4oc3=O)cs2)c2cc(Br)ccc21
active: [6] -14.7% | [9] -12% | [17] -6.85%
inactive: [1] 51.2% | [2] 52% | [3] 84.4% | [4] 12.1% | [5] 92% | [7] 57.9% | [8] 97.8% | [10] 136% | [11] 101% | [12] 100% | [13] 49.8% | [14] 41.4% | [15] 47.2% | [16] 14.3% | [18] 100% | [19] 88.7%

O=C1CCC(N2Cc3c(NCc4ccc(-c5ccccc5)cc4)cccc3C2=O)C(=O)N1 (centres undefined)
inactive: [1] 72.9% | [2] 55.1% | [3] 77.2% | [4] 74.4% | [5] 36.4% | [6] 24.3% | [7] 82.7% | [8] 71.6% | [9] 70.8% | [10] 82% | [11] 85% | [12] 72.4% | [13] 15.2% | [14] 22.2% | [15] 68.1% | [16] 81.9% | [17] 58.4% | [18] 103% | [19] 75.4%

Oc1ccc(/C=C2\CCCc3cc4ccc(O)cc4[o+]c32)c(O)c1
inactive: [1] 30% | [2] 77.6% | [3] 63.3% | [4] 44.7% | [5] 19.8% | [6] 40.9% | [8] 83% | [9] 24.4% | [10] 50.6% | [12] 41.5% | [13] 45.1% | [15] 69.6% | [16] 90.1% | [18] 69% | [19] 43.2%
active: [7] 4.53% | [11] 8.58% | [14] -27.4% | [17] -15%

CN(C)c1ccc(/C=C/c2nc3ccccc3c(=O)n2CC(=O)Nc2ccc(Cl)cc2)cc1
inactive: [1] 67.2% | [3] 61.7% | [4] 25.4% | [5] 44.6% | [7] 77.9% | [8] 43.8% | [9] 27.8% | [10] 57.3% | [11] 36.7% | [12] 68.7% | [13] 15.5% | [14] 35.1% | [15] 58.5% | [16] 27.9% | [18] 78.7% | [19] 65.2%
active: [2] 2.45% | [6] -13.6% | [17] -63.6%

C/C(=C\c1ccc(O)cc1O)c1ccc2ccc(O)cc2[o+]1
inactive: [1] 45.8% | [2] 66.2% | [3] 78.1% | [4] 54.9% | [5] 56.8% | [6] 83.8% | [7] 55% | [8] 91.9% | [9] 52.9% | [10] 116% | [11] 25.8% | [12] 72.7% | [13] 56.8% | [14] 39.6% | [15] 116% | [16] 80.6% | [17] 72.4% | [18] 84% | [19] 73.3%

COc1ccc(-c2c(N)c(=O)n(C)c3ccccc23)cc1
active: [6] 9.05%
inactive: [1] 67.7% | [2] 46.5% | [3] 77% | [4] 75.3% | [5] 88.1% | [7] 61.1% | [8] 92.1% | [9] 73.5% | [10] 103% | [11] 83.2% | [12] 46.8% | [13] 70.6% | [14] 49.5% | [15] 66% | [16] 75.2% | [17] 80.6% | [18] 92.9% | [19] 70.6%

O=C1Nc2ccc(Cl)cc2/C1=C/c1ccc(OCc2ccccn2)cc1
inactive: [1] 62.2% | [3] 64.2% | [4] 45.6% | [5] 16% | [6] 72.1% | [7] 66% | [8] 64.4% | [9] 25.7% | [10] 89.1% | [11] 87.8% | [12] 51% | [13] 38.5% | [14] 21.7% | [15] 79.3% | [16] 84.5% | [17] 73.5% | [18] 118% | [19] 89.9%
active: [2] 1.26%
